# The full data set covers some 8,800 targets. This sample favours those with a hit. About 0.5% of all pairs of compound and target were hits. A number with no mark means an inactive call.
# What was measured:
# Experiment in all cases: log2 fold change, soluble protein after heating vs DMSO (PISA); higher = thermal stabilisation; K562 lysate, 10 uM; active = over 0.2 and 3.5 SD of the protein, either way, in both replicates (recomputed)
# ibrutinib = compound: C=CC(=O)N1CCC[C@@H](n2nc(-c3ccc(Oc4ccccc4)cc3)c3c(N)ncnc32)C1 [ibrutinib]
# Outline: (§1)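 K562 pellets were dounce-homogenised in PBS pH 7.4 with 1 mM MgCl2, and the crude extract at 1 mg/mL protein was treated with 10 μM compound for 30 min. Aliquots were heated for 3 min across 48°C-58°C, pooled, and brought to 0.5% NP-40 at 4°C; soluble protein was the supernatant after 21,000xg for 90 min. Soluble protein was quantified by TMTpro 16plex LC-MS/MS with channel sums equalised, and reported as log2 fold change in thermal stability against DMSO controls, with values from duplicates.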
# [1] = compound: CC(=O)c1cnc2ccc(-c3cc(Cl)c(O)c(Cl)c3)nc2c1N[C@H]1CC[C@H](CN(C)C)CC1
# Outline: as §1
# ralimetinib = compound: CC(C)(C)Cn1c(N)nc2ccc(-c3[nH]c(C(C)(C)C)nc3-c3ccc(F)cc3)nc21 [ralimetinib]
# Outline: as §1
# [2] = compound: CC(C)(O)CC(=O)NCCn1ccc2ncnc(Nc3ccc(Oc4cccc(C(F)(F)F)c4)c(Cl)c3)c21
# Outline: as §1
# [3] = compound: CC(C)C1=C2N=C(C=C(N2N=C1)NCC3=CC=CC=C3)NCCCCCCN
# Outline: as §1
# [4] = compound: CC1=C(C(CC(=O)N1)C2=CC=C(C=C2)C(F)(F)F)C(=O)NC3=C(C=C4C(=C3)C=NN4)F
# Outline: as §1
# [5] = compound: CC1=C(C2=C(C=C1)C(=O)C3=CC=CC=C3N2CCCN)C
# Outline: as §1
# [6] = compound: CC1=C(C=C(C=C1)NC(=O)C2=CC(=CC=C2)C(C)(C)C#N)NC3=CC4=C(C=C3)N=CN(C4=O)C
# Outline: as §1
# [7] = compound: CC1=C(C=C(C=C1)NC(=O)C2=CC(=CC=C2)N(C)C)NC(=O)C3=CC=C(C=C3)O
# Outline: as §1
# [8] = compound: CC1=CC=C(C=C1)SC2=C3C=C(SC3=CN=C2)C(=O)N
# Outline: as §1
# vemurafenib = compound: CCCS(=O)(=O)Nc1ccc(F)c(C(=O)c2c[nH]c3ncc(-c4ccc(Cl)cc4)cc23)c1F [vemurafenib]
# Outline: as §1
# [9] = compound: CCCS(=O)(=O)Nc1ccc(F)c(C(=O)c2c[nH]c3ncc(Cl)cc23)c1F
# Outline: as §1
# barasertib = compound: CCN(CCCOc1ccc2c(Nc3cc(CC(=O)Nc4cccc(F)c4)[nH]n3)ncnc2c1)CCOP(=O)(O)O [barasertib]
# Outline: as §1
# [10] = compound: CC[C@@H]1C(=O)N(C)c2cnc(Nc3ccc(C(=O)NC4CCN(C)CC4)cc3OC)nc2N1C1CCCC1
# Outline: as §1
# volasertib = compound: CC[C@@H]1C(=O)N(C)c2cnc(Nc3ccc(C(=O)N[C@H]4CC[C@H](N5CCN(CC6CC6)CC5)CC4)cc3OC)nc2N1C(C)C [volasertib]
# Outline: as §1
# [11] = compound: CCn1c(C(=O)N(C2CC2)C2CC2)cc2c3c(ncn3C)c(Nc3cc(C)n(C)n3)nc21
# Outline: as §1
# [12] = compound: CCn1cc(-c2ccnc3[nH]c(-c4cccc(CN(C)C)c4)cc23)c(-c2ccc(NC(=O)N(C)C)cc2)n1
# Outline: as §1
# [13] = compound: CN1CCC(CNc2ccc3ncc(-c4cccc(OC(F)(F)F)c4)n3n2)CC1
# Outline: as §1
# saracatinib = compound: CN1CCN(CCOc2cc(OC3CCOCC3)c3c(Nc4c(Cl)ccc5c4OCO5)ncnc3c2)CC1 [saracatinib]
# Outline: as §1
# sotrastaurin = compound: CN1CCN(c2nc(C3=C(c4c[nH]c5ccccc45)C(=O)NC3=O)c3ccccc3n2)CC1 [sotrastaurin]
# Outline: as §1
# Chain of UniProt Q9NVE7 (Q9NVE7 whole entry, looked up): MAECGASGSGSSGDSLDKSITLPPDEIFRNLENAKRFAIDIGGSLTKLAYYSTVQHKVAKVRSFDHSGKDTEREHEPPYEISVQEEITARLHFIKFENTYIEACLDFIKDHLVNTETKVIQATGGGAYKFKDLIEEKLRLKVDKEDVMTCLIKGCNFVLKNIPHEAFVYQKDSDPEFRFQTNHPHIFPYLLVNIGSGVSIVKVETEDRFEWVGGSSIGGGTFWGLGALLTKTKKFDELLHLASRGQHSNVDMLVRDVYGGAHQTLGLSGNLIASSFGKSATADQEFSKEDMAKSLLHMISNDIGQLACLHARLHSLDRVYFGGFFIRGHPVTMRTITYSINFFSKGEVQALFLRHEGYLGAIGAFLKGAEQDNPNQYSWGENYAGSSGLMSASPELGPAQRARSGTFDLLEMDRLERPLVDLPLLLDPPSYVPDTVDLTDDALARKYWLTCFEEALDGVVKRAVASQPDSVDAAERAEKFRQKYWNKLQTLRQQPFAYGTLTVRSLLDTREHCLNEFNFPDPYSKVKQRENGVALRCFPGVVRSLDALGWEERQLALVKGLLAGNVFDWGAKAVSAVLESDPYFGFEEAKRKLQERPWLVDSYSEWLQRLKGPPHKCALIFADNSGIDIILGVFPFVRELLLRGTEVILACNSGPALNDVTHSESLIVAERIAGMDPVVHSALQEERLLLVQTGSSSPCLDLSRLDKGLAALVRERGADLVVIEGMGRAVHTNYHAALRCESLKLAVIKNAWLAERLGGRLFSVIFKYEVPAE
# Chain of UniProt Q5VZE5 (Q5VZE5 whole entry, looked up): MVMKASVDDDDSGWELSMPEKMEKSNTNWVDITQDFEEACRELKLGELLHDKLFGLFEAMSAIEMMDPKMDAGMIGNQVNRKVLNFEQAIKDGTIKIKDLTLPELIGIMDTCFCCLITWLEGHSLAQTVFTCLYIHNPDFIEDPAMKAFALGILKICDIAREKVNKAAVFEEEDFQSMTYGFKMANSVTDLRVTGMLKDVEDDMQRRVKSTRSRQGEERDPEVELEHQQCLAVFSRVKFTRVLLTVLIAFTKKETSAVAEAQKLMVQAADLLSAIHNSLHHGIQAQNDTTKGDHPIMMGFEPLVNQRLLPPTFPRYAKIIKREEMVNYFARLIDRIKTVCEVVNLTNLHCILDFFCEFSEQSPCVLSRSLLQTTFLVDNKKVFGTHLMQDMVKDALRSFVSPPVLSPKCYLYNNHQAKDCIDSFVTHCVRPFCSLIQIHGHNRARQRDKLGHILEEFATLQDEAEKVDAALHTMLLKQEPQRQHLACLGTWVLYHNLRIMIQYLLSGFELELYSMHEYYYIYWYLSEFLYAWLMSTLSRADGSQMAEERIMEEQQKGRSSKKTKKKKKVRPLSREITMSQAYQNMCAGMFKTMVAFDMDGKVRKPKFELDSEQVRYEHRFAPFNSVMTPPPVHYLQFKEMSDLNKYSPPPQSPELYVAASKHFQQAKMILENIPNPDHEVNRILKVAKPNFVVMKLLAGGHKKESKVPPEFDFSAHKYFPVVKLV
# Chain of UniProt O76041 (O76041 whole entry, looked up): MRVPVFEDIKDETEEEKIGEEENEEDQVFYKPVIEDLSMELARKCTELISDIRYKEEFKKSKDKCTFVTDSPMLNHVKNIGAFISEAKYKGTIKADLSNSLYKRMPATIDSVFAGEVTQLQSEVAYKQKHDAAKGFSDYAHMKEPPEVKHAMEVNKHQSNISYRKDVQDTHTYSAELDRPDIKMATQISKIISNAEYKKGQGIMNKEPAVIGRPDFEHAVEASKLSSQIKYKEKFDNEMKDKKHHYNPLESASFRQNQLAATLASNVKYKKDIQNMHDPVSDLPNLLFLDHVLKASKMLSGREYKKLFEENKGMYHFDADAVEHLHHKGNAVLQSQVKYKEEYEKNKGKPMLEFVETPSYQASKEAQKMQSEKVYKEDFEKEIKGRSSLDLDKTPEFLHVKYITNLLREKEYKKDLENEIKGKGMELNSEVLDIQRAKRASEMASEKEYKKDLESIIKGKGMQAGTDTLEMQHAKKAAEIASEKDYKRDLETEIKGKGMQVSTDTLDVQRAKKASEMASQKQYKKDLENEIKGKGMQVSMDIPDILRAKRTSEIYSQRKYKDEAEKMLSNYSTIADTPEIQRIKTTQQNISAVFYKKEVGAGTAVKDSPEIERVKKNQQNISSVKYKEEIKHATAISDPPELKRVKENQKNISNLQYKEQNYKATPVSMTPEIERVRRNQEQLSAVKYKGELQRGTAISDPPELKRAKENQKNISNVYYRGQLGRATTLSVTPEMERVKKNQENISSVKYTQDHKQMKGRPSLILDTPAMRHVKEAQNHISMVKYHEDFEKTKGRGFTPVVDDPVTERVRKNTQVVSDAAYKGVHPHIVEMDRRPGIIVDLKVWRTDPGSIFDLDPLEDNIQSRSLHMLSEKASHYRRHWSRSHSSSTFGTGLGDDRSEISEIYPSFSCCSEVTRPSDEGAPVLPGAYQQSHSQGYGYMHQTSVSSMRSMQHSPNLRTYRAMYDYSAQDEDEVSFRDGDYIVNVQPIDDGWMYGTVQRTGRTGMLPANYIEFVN
# Chain of UniProt O15294 (O15294 whole entry, looked up): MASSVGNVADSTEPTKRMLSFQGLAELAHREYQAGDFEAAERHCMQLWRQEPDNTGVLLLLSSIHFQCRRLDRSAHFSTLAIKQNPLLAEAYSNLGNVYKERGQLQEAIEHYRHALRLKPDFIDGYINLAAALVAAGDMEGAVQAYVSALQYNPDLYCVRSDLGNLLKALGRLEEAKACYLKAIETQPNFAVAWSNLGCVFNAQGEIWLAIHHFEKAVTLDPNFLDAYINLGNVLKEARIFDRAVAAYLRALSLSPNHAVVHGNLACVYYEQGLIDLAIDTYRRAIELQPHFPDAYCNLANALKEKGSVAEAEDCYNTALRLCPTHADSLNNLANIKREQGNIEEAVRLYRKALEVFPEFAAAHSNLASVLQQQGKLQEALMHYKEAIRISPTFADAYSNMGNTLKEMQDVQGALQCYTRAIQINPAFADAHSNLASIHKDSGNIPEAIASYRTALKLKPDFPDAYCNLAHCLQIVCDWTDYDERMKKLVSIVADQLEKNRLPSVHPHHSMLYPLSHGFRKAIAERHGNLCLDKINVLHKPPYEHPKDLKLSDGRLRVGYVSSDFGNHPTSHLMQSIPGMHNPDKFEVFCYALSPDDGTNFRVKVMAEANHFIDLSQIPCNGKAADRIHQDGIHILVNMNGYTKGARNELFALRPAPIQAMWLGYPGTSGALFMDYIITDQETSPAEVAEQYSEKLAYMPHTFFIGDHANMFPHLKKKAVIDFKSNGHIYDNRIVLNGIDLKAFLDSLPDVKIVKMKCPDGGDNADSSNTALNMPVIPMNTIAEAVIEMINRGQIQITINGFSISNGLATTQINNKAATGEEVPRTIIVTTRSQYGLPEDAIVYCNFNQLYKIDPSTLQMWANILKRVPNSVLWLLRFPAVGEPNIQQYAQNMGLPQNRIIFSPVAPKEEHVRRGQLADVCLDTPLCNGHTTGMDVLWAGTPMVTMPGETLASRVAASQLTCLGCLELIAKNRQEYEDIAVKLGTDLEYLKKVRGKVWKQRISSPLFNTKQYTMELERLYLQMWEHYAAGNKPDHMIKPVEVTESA
# Chain of UniProt Q8TEW0 (Q8TEW0 whole entry, looked up): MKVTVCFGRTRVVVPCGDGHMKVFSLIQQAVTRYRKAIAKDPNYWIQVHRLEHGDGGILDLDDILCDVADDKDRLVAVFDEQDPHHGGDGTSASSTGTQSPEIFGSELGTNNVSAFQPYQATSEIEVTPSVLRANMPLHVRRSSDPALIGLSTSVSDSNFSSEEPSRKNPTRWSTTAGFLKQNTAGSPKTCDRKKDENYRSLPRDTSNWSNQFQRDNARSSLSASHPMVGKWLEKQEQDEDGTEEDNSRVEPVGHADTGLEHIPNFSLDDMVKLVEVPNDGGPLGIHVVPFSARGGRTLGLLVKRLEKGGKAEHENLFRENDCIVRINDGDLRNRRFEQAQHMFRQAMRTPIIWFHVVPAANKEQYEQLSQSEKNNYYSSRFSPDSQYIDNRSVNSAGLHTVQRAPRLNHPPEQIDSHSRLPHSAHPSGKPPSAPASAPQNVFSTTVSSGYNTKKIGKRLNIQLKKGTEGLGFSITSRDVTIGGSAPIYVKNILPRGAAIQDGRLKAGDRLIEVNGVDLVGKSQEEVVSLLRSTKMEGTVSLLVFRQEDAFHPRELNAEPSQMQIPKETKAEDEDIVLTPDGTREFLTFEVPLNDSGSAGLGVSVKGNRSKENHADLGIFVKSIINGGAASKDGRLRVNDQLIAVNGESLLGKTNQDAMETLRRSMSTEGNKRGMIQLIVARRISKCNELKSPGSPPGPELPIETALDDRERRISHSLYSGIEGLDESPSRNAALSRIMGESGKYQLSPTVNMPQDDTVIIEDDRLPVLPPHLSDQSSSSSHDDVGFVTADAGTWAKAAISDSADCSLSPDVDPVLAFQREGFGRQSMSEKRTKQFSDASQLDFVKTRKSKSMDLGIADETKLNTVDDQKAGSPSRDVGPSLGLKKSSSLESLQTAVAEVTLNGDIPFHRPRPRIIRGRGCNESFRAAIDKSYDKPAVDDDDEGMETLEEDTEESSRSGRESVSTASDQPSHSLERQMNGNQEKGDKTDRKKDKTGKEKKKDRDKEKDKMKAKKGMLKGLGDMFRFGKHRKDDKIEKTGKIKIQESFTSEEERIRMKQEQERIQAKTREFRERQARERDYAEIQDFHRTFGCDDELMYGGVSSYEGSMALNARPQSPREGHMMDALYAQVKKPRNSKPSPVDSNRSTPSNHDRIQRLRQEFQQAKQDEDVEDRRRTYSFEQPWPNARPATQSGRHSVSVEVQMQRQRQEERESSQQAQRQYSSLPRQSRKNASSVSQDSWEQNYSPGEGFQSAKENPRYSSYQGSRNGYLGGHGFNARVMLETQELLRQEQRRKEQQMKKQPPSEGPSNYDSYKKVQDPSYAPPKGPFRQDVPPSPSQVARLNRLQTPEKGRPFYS
# Chain of UniProt O00483 (O00483 whole entry, looked up): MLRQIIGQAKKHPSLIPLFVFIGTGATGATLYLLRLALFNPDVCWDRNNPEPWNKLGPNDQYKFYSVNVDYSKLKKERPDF
Target,log2 fold change (ibrutinib),log2 fold change [1],log2 fold change (ralimetinib),log2 fold change [2],log2 fold change [3],log2 fold change [4],log2 fold change [5],log2 fold change [6],log2 fold change [7],log2 fold change [8],log2 fold change (vemurafenib),log2 fold change [9],log2 fold change (barasertib),log2 fold change [10],log2 fold change (volasertib),log2 fold change [11],log2 fold change [12],log2 fold change [13],log2 fold change (saracatinib),log2 fold change (sotrastaurin)
NDUFS1 isoform 2 (UniProt P28331),-0.022,-0.009,0.014,-0.049,-0.041,0.01,0.007,-0.045,0.005,0.005,0.041,0.018,0.011,-0.032,-0.001,0.016,-0.006,-0.027,-0.004,0.054
PAN2 isoform 2 (UniProt Q504Q3),-0.141,0.036,0.022,-0.022,-0.025,0.022,0.015,0.012,-0.038,0.027,0.072,0.031,0.03,0.041,-0.132,0.031,0.006,-0.04,-0.021,0.018
NEBL (UniProt O76041),0.087,0.052,0.009,-0.003,-0.015,-0.037,-0.061,-0.006,-0.012,-0.025,0.034,-0.027,0.066,0.039,0.014,-0.014,0.29 (active),-0.002,-0.035,0.085
NAA35 (UniProt Q5VZE5),-0.005,-0.017,0.006,0.042,-0.01,-0.008,-0.004,-0.006,0.017,-0.02,0,0.015,-0.01,0.05,-0.026,0.001,0.179,-0.035,0.026,0.006
NDUFA4 (UniProt O00483),0.007,0.199,0.022,0.03,-0.068,-0.045,-0.036,-0.058,0.009,-0.199,-0.009,0.245,0.058,0.011,0.122,0.085,0.067,-0.134,0.018,-0.063
MTMR6 (UniProt Q9Y217),0.011,-0.02,0.041,0.026,0.043,-0.044,0.006,0.121,0.011,-0.006,0.038,0.012,0.018,0.006,-0.024,-0.055,0.217,-0.08,0.024,0.087
PANK4 (UniProt Q9NVE7),0.039,0.001,0.023,-0.008,0.036,-0.01,-0.024,-0.001,-0.005,-0.005,0.026,0.011,0.054,-0.051,-0.091,0.003,-0.136,0.077,0.001,0.012
NOSTRIN (UniProt Q8IVI9),0.025,-0.009,0.012,-0.041,-0.125,-0.032,-0.039,-0.019,0.088,0.012,0.091,0.024,0.085,-0.178,-0.029,-0.026,0.025,-0.094,-0.001,-0.054
NMT1 (UniProt P30419),-0.045,0.005,-0.001,0.014,0.022,-0.011,-0.009,-0.01,0.017,0.001,0.024,0.016,-0.025,0.014,-0.002,0.01,-0.04,0.001,0.003,0.025
MRPL58 (UniProt Q14197),0.025,0.032,-0.022,0.006,-0.013,0.089,-0.034,-0.035,0.032,0.053,0.104,-0.017,0.033,-0.033,-0.043,0.004,0.148,-0.151,0.04,0.019
OGT (UniProt O15294),-0.035,-0.024,0.021,0.023,-0.007,-0.009,-0.026,-0.014,0.032,-0.005,0.012,0.015,0.031,-0.003,-0.058,0.036,-0.002,-0.021,0.011,0.018
NR3C1 isoform 3 (UniProt P04150),-0.168,-0.019,-0.076,0.04,0.008,-0.031,0.104,0.024,-0.033,0.055,-0.138,0.027,-0.385,-0.086,-0.046,0.001,0.07,-0.081,0.072,-0.016
PARD3 (UniProt Q8TEW0),0.026,0.134,-0.017,-0.011,0.001,0.011,0.006,0.116,0.01,-0.068,0.145,-0.017,-0.123,-0.009,-0.016,-0.032,-0.147,-0.08,0.016,0.004
MT-ND1 (UniProt P03886),0.032,-0.006,0.061,-0.101,-0.052,0.056,-0.007,0.055,-0.005,0.088,-0.074,0.012,0.056,-0.068,-0.04,-0.096,-0.355,0.066,0.075,0.038
OSBP2 (UniProt Q969R2),0,0.077,0.036,-0.103,-0.223,-0.006,0.023,0.051,-0.011,0,-0.056,-0.014,-0.055,0.062,-0.077,-0.001,-0.881 (active),0.279,0.068,0.104
MRPL51 (UniProt Q4U2R6),0.02,-0.005,0.048,0.011,-0.038,0.066,0.006,-0.062,0.051,0.017,0.032,0.028,0,-0.044,0.022,0.038,-0.309,0.16,0.02,0.008
